{"source": "PubChem BioAssay AID588676", "about": "(Johns Hopkins Ion Channel Center, 2011)", "note": "Hit rate of the full screen: of about 310,000 compounds, about 3,900 (1.3%) were called active.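 Rule for the calls: active = calcium-response B-score plate-corrected more than 3 library SD below zero, starting fluorescence within 5 deviations, no agonist response on first addition; inactive = the rest.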 This excerpt belongs to a sample that is enriched for actives."}
{"target": "Mas-related G-protein coupled receptor member X1 (Homo sapiens) (UniProt Q96LB2)", "sequence (Q96LB2 whole entry, looked up)": "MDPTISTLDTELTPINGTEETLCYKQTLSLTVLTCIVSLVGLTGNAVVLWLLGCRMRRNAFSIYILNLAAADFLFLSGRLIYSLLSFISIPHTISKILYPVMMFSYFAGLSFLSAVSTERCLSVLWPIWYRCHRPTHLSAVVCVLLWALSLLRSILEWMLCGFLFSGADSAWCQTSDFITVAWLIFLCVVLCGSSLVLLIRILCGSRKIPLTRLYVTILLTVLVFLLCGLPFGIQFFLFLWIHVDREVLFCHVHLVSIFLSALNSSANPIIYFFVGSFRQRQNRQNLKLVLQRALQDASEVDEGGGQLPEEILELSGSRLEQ", "test": "antagonists of human MrgX1 receptor, primary screen, HEK293 cells, Fluo-4 calcium flux (AID 588676);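 for B-score: peak minus trough fluorescence over baseline after final BAM8-22 challenge near maximal dose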", "settings": "Fluo-4, BAM8-22 antagonism, at 10 µM; hits give low values"}
{"compound": "Cc1ccc(-n2c(O)c(C=NCC3CCCO3)c(=O)[nH]c2=O)c(C)c1", "note": "(stereo not given)", "B-score": "inactive"}
{"compound": "CCCCCn1c(=O)c(C(=O)NCc2ccccc2)c(O)c2ccccc21", "B-score": "-6.52 (active)"}
{"compound": "COc1ccc(S(=O)(=O)NCc2ccc(C(=O)N3CCC4(CC3)OCCO4)cc2)cc1", "B-score": "-6.08 (active)"}
{"compound": "Cc1cccc(NC(=O)N2CC3CC(C2)c2cccc(=O)n2C3)c1", "note": "(stereo not given)", "B-score": "inactive"}
{"compound": "CCOC(=O)C(O)(c1ccc(N=Cc2ccccc2O)c(C)c1)C(F)(F)F", "note": "(stereo not given)", "B-score": "inactive"}
{"compound": "CCCCn1c(=O)c(C(=O)Nc2ccccc2Cl)c(O)c2ccccc21", "B-score": "inactive"}
{"compound": "CN1CCN(C(=S)SCC(=O)Nc2ccc(Cl)cc2C(=O)c2ccccc2)CC1", "B-score": "inactive"}
{"compound": "COC(=O)C1=C(c2cc3ccccc3o2)C[C@@H]2CC[C@H]1N2C(=O)NC1CCCCC1", "B-score": "inactive"}
{"compound": "CCOC(=O)C1SC2(C(F)(F)C(F)F)CC1(O)c1c(c(OC)c3occc3c1OC)O2", "note": "(stereo not given)", "B-score": "inactive"}
{"compound": "CC(C)c1ccc(OCC(=O)N2CCN(C)CC2)c(Br)c1", "B-score": "inactive"}
{"compound": "CCCCCn1c(=O)c(C(=O)NCc2ccccn2)c(O)c2ccccc21", "B-score": "inactive"}
{"compound": "CCOC(=O)C1=C(C)OC(N)=C(C(=O)OC)C12C(=O)Nc1ccc(Br)cc12", "note": "(stereo not given)", "B-score": "inactive"}
{"compound": "O=C(CN1CCCCC1)Nc1ccc(Br)cc1C(=O)c1ccccc1Cl", "B-score": "inactive"}
{"compound": "CNCC(O)c1cc(F)c(OCc2ccccc2)c(OCc2ccccc2)c1F", "note": "(stereo not given)", "B-score": "inactive"}
{"compound": "CCCCCCCCCCCCn1ccc(=N)cc1", "B-score": "-5.32 (active)"}
{"compound": "O=C(CCN1CCCCC1)NCC(=O)Nc1ccc(Br)cc1C(=O)c1ccccc1", "B-score": "-5.59 (active)"}
{"compound": "COc1ccccc1N1CCN(C(CNC(=O)Oc2ccccc2)c2cccnc2)CC1", "note": "(stereo not given)", "B-score": "inactive"}
{"compound": "COc1ccc(NC(=O)N2CCC3(CC2)OCCO3)c(OC)c1", "B-score": "inactive"}
{"compound": "COc1ccc(-c2nc(CS(=O)CC(=O)N3CCC4(CC3)OCCO4)c(C)o2)cc1", "note": "(stereo not given)", "B-score": "inactive"}
{"compound": "COc1ccccc1C1=NCc2nnc(CSC)n2-c2ccc(Cl)cc21", "B-score": "inactive"}
